Measurements published in PubChem BioAssay (EPA / NIEHS).
The source made the active and inactive calls. Rule for the calls: active = hit-call score of the fitted dose curve at least 0.9, where 1 is the maximum; inactive = score below 0.9. Peptide text beside a SMILES is read from it.

Tested on: not listed separately
Assay: ATG_BRE_CIS: Attagene CIS-FACTORIAL HepG2 Assay for human Bone Morphogenetic Protein (BMP) Response Element (BRE) (AID 2282933)
Settings: HepG2 BMP response element reporter, Attagene transcription factor profiling; actives raise or lower the signal
How it was run: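 Read-out: reporter mRNA induction quantified by RT-PCR and capillary electrophoresis after 24 h chemical exposure of transfected HepG2 cells. Endogenous factor activity on the BMP response element; gain or loss fitted against DMSO baseline.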

Row | Structure (SMILES) | outcome | AC50
1 | CC1(C)[C@@H]2CC[C@@]1(C)C(=O)C2 | inactive | –
2 | COc1ccc(C(=O)/C(Br)=C\C(=O)O)cc1 | inactive | –
3 | C/C=C/C=C/CCCCCCCO | – | 156 µM (active)
4 | CCCCCCCCCCCC(C)=O | inactive | –
5 | CCCCCCCCCCCCC | inactive | –
6 | CC(C)(C)NC(=O)[C@H]1CC[C@H]2[C@@H]3CC[C@H]4NC(=O)C=C[C@]4(C)[C@H]3CC[C@]12C | inactive | –
7 | CCC1(C)C(=O)N(Cl)C(=O)N1Cl (stereo unspecified) | inactive | –
8 | CC/C=C\CCOC(=O)c1ccccc1O | inactive | –
9 | CN1CCN(C)CC1 | inactive | –
10 | CC(C)OC(=O)c1ccccc1 | inactive | –
11 | C=CCCCCCCCCC=O | inactive | –
12 | CC(=O)/C=C/C1C(C)=CCCC1(C)C (stereo unspecified) | inactive | –
13 | C=C(C)C1CC=C(C)CC1 (stereo unspecified) | inactive | –
14 | O=C(O)c1ccc2c(c1)C(=O)OC2=O | inactive | –
15 | CC1=CCC(C(C)C)C=C1 (stereo unspecified) | inactive | –
16 | CC(=O)OC/C=C(/C)CCC=C(C)C | inactive | –

Target: Retinoic acid receptor alpha (Homo sapiens) (UniProt P10276)
Sequence (P10276 whole entry, looked up): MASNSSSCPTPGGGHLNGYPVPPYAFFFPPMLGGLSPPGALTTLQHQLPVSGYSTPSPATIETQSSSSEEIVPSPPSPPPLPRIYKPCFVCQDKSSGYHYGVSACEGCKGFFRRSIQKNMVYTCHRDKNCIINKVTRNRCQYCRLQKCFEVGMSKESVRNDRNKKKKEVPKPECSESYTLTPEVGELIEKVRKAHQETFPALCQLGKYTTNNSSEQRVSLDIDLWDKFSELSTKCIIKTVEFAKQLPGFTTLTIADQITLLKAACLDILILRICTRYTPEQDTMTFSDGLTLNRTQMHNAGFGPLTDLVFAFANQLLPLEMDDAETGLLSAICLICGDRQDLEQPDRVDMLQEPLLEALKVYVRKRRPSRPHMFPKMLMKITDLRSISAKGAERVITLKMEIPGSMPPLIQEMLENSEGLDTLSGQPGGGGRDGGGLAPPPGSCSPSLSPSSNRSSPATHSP
Assay: ATG_DR5_RAR_CIS: Attagene CIS-FACTORIAL HepG2 Assay for human Retinoic Acid Receptor Alpha (RARE), DR5 submotif (AID 2282934);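 for AC50: reporter responds to endogenous RAR alpha beta and gamma in HepG2 not RARA alone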
Settings: HepG2 Attagene cis-factorial RARE DR5 reporter, mRNA; actives raise or lower the signal
How it was run: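 HepG2 cells transiently transfected with multiplexed reporter units; DR5 cis-element drives reporter through endogenous transcription factors. After 24 h dosing, reporter mRNA quantified by RT-PCR, fluorescent labeling, HpaI digestion and capillary electrophoresis; bidirectional fitting versus DMSO.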

Row | Structure (SMILES) | outcome | AC50
17 | O=S(=O)(O)c1ccc(N=Nc2c(O)ccc3ccccc23)cc1 | inactive | –
18 | Cc1ccc(C)c(OCCCC(C)(C)C(=O)O)c1 | inactive | –
19 | COc1ccc(C(=O)/C(Br)=C\C(=O)O)cc1 | inactive | –
20 | C/C=C/C=C/CCCCCCCO | inactive | –
21 | CC(=O)OCC=C(C)C | inactive | –
22 | CCCC=C(C=O)CC | inactive | –
23 | CCc1cccc(C)c1N | inactive | –
24 | CCCCCCCCCCCCC | inactive | –
25 | COCC(=O)O | inactive | –
26 | CCC1COC(=O)O1 (stereo unspecified) | inactive | –
27 | CCCC1CCCC(=O)O1 (stereo unspecified) | inactive | –
28 | C[Si](C)(C)N[Si](C)(C)C | inactive | –
29 | CC(=O)OC1CCCCC1 | inactive | –
30 | CCCCCC(=O)OCC | inactive | –
31 | CC1CC(=O)CC(C)(C)C1 (stereo unspecified) | inactive | –
32 | CCC1(C)C(=O)N(Cl)C(=O)N1Cl (stereo unspecified) | inactive | –
33 | CN1CCN(C)CC1 | inactive | –
34 | CC(C)OC(=O)c1ccccc1 | inactive | –
35 | COC(=O)[C@H](Cc1ccccc1)NC(=O)[C@@H](N)CC(=O)O (H-Asp-Phe-OMe) | inactive | –
36 | C=CCCCCCCCCC=O | inactive | –
37 | c1ccc(-c2nc3ccccc3[nH]2)cc1 | inactive | –
38 | CCCCCCCCC(CO)CCCCCC (stereo unspecified) | inactive | –
39 | O=C(O)c1ccc2c(c1)C(=O)OC2=O | inactive | –
40 | CC(C)(c1ccccc1)c1ccc(Nc2ccc(C(C)(C)c3ccccc3)cc2)cc1 | inactive | –
41 | CCCC(C)C(=O)OCC (stereo unspecified) | inactive | –
42 | NC(=O)Nc1ccccc1 | inactive | –
43 | CCN(CC)c1cccc(C)c1 | inactive | –
44 | O=C(O)c1cc(O)c2ccccc2c1O | – | 22.8 µM (active)

Target: Transcription factor E2F1 (Homo sapiens) (UniProt Q01094)
Sequence (Q01094 whole entry, looked up): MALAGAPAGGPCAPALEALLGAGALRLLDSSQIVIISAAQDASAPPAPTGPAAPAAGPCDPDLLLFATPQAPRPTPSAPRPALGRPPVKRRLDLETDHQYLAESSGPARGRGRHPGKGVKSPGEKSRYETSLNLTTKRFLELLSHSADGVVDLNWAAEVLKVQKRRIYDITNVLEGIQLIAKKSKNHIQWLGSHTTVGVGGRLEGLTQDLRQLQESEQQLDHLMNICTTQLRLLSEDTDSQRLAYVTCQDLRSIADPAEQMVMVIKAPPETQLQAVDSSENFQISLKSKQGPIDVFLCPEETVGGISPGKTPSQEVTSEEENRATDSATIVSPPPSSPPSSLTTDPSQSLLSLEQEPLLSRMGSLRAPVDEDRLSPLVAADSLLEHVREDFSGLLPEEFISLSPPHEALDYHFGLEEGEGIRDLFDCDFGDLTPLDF
Assay: ATG_E2F_CIS: Attagene CIS-FACTORIAL HepG2 Assay for human E2F Transcription Factor 1 (AID 2282935)
Settings: HepG2 Attagene cis-reporter, E2F reporter RNA transcripts; actives raise or lower the signal
How it was run: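 Endogenous E2F1 activity read through cis-promoter reporter units transfected into HepG2. After 24 h compound treatment, reporter mRNA measured by RT-PCR, HpaI digestion and capillary electrophoresis. Bidirectional fit versus DMSO.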

Row | Structure (SMILES) | outcome | AC50
45 | O=S(=O)(O)c1ccc(N=Nc2c(O)ccc3ccccc23)cc1 | inactive | –
46 | CC1(C)[C@@H]2CC[C@@]1(C)C(=O)C2 | inactive | –
47 | Cc1ccc(C)c(OCCCC(C)(C)C(=O)O)c1 | inactive | –
48 | COc1ccc(C(=O)/C(Br)=C\C(=O)O)cc1 | inactive | –
49 | C/C=C/C=C/CCCCCCCO | inactive | –
50 | CCCCCCCCCCCC(C)=O | inactive | –
51 | CC(=O)OCC=C(C)C | inactive | –
52 | CCCC=C(C=O)CC | inactive | –
53 | CCc1cccc(C)c1N | inactive | –
54 | CCCCCCCCCCCCC | inactive | –
55 | COCC(=O)O | inactive | –
56 | CCC1COC(=O)O1 (stereo unspecified) | inactive | –
57 | C[Si](C)(C)N[Si](C)(C)C | inactive | –
58 | CCCC(CC)c1ccccc1 (stereo unspecified) | inactive | –
59 | CC(=O)OC1CCCCC1 | inactive | –
60 | CCCCCC(=O)OCC | inactive | –

Row | Structure (SMILES) | outcome | AC50
61 | CC1CC(=O)CC(C)(C)C1 (stereo unspecified) | inactive | –
62 | CC(C)(C)NC(=O)[C@H]1CC[C@H]2[C@@H]3CC[C@H]4NC(=O)C=C[C@]4(C)[C@H]3CC[C@]12C | inactive | –
63 | CCC1(C)C(=O)N(Cl)C(=O)N1Cl (stereo unspecified) | inactive | –
64 | CN1CCN(C)CC1 | inactive | –
65 | CC(C)OC(=O)c1ccccc1 | inactive | –
66 | COC(=O)[C@H](Cc1ccccc1)NC(=O)[C@@H](N)CC(=O)O (H-Asp-Phe-OMe) | inactive | –
67 | C=CCCCCCCCCC=O | inactive | –
68 | c1ccc(-c2nc3ccccc3[nH]2)cc1 | inactive | –
69 | C=C(C)C1CC=C(C)CC1 (stereo unspecified) | inactive | –
70 | CCCCCCCCC(CO)CCCCCC (stereo unspecified) | – | 189 µM (active)
71 | O=C(O)c1ccc2c(c1)C(=O)OC2=O | inactive | –
72 | CC(C)(c1ccccc1)c1ccc(Nc2ccc(C(C)(C)c3ccccc3)cc2)cc1 | inactive | –
73 | CCCC(C)C(=O)OCC (stereo unspecified) | inactive | –
74 | NC(=O)Nc1ccccc1 | inactive | –
75 | O=C(O)c1cc(O)c2ccccc2c1O | – | 59.1 µM (active)

Tested on: not listed separately
Assay: ATG_E_Box_CIS: Attagene CIS-FACTORIAL HepG2 Assay for human Enhancer Box (E-box) (AID 2282936)
Settings: HepG2 E-box cis-reporter transcription, actives raise or lower the signal
How it was run: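 HepG2 cells transiently transfected with multiplexed cis-element reporter units, dosed 24 h; reporter mRNA quantified by RT-PCR, 6-FAM labelling, HpaI digestion and capillary electrophoresis. E-box (USF1) signal fitted bidirectionally vs DMSO.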

Row | Structure (SMILES) | outcome | AC50
76 | O=S(=O)(O)c1ccc(N=Nc2c(O)ccc3ccccc23)cc1 | inactive | –
77 | CC1(C)[C@@H]2CC[C@@]1(C)C(=O)C2 | inactive | –
78 | Cc1ccc(C)c(OCCCC(C)(C)C(=O)O)c1 | inactive | –
79 | COc1ccc(C(=O)/C(Br)=C\C(=O)O)cc1 | inactive | –
80 | C/C=C/C=C/CCCCCCCO | inactive | –
81 | CC(=O)OCC=C(C)C | inactive | –
82 | CCCC=C(C=O)CC | inactive | –
83 | CCc1cccc(C)c1N | inactive | –
84 | CCCCCCCCCCCCC | inactive | –
85 | COCC(=O)O | inactive | –
86 | CCC1COC(=O)O1 (stereo unspecified) | inactive | –
87 | CCCC(CC)c1ccccc1 (stereo unspecified) | inactive | –
88 | CC(=O)OC1CCCCC1 | inactive | –
89 | CCCCCC(=O)OCC | inactive | –
90 | CC1CC(=O)CC(C)(C)C1 (stereo unspecified) | inactive | –
91 | CCC1(C)C(=O)N(Cl)C(=O)N1Cl (stereo unspecified) | inactive | –

Row | Structure (SMILES) | outcome | AC50
92 | CC/C=C\CCOC(=O)c1ccccc1O | inactive | –
93 | CN1CCN(C)CC1 | inactive | –
94 | CC(C)OC(=O)c1ccccc1 | inactive | –
95 | C=CCCCCCCCCC=O | inactive | –
96 | c1ccc(-c2nc3ccccc3[nH]2)cc1 | inactive | –
97 | CC(=O)/C=C/C1C(C)=CCCC1(C)C (stereo unspecified) | inactive | –
98 | C=C(C)C1CC=C(C)CC1 (stereo unspecified) | inactive | –
99 | CCCCCCCCC(CO)CCCCCC (stereo unspecified) | – | 34.3 µM (active)
100 | O=C(O)c1ccc2c(c1)C(=O)OC2=O | inactive | –
101 | CC(C)(c1ccccc1)c1ccc(Nc2ccc(C(C)(C)c3ccccc3)cc2)cc1 | inactive | –
102 | CCCC(C)C(=O)OCC (stereo unspecified) | inactive | –
103 | NC(=O)Nc1ccccc1 | inactive | –
104 | CCN(CC)c1cccc(C)c1 | inactive | –
105 | CC(=O)OC/C=C(/C)CCC=C(C)C | inactive | –
106 | O=C(O)c1cc(O)c2ccccc2c1O | – | 8.86 µM (active)
